{"source": "PubChem BioAssay AID2685", "about": "(National Center for Advancing Translational Sciences (NCATS), 2010)", "note": "In all, about 320,000 compounds went through this assay and about 2,100 (0.66%) were called active. About 53% were inconclusive and are not listed. The call rests on the fitted dose curve; in most records, active means well fitted inhibition curve with a large enough effect in the signal ratio, with a control signal flat (not every such curve was filed as active); inconclusive means small, poorly fitted or top-dose-only effect, or effect the other way, or a change in a side signal; inactive means flat fitted curve, though single readings scatter; the % refers to the signal ratio. The full list was thinned out, with actives kept by preference. Potency means the concentration at half of the fitted maximal effect."}
{"assay": "qHTS Assay for Lipid Storage Modulators in Drosophila S3 Cells;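 on cell number change: cells counted by Cell Tracker Red CMTPX staining in the red channel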; on lipid storage change, negative = inhibition: on the % scale 0 is the no-effect control and ±100 the full control effect", "details": "BODIPY lipid droplet fluorescence, 18-24 h, cells fed with added oleic acid; cell number change: measured here: cell count max response; series mostly up to 46.1 µM; lipid storage change, negative = inhibition: at the top concentration", "in_short": "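Drosophila S3 cells got compounds at several concentrations plus oleic acid (400 uM solution). Laser-scanning cytometry with 488 nm excitation read lipid droplets at 500-530 nm and cells at 575-640 nm. Percent activity was relative to 20 uM Triacsin C.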", "units": {"cell number change": "%"}}
{"smiles": "Cc1cc(-c2ccc(C)c(S(=O)(=O)N3CC(=O)Nc4ccccc43)c2)on1", "Potency": "1.03 µM (active)", "cell number change": 3.36}
{"smiles": "COC(=O)[C@H](CC(C)C)NC(=O)CCc1nnc(COc2ccccc2)o1", "Potency": "18.4 µM (active)", "cell number change": -24.9}
{"smiles": "Cc1ccc2c(CN3CCN(Cc4ccccc4)CC3)cc(=O)oc2c1", "lipid storage change, negative = inhibition": "15.3% (inactive)", "cell number change": 22.5}
{"smiles": "CN1CCN(C(=O)c2cc(Cl)ccc2NC(=O)c2ccc(Cl)cc2Cl)CC1", "outcome": "inactive"}
{"smiles": "CSC1=NC2(CCCCC2)C2=C(CCCC2)N1", "Potency": "5.8 µM (active)", "cell number change": -4.54}
{"smiles": "CCOC(=O)N1CCN(C(=O)CSc2ccc(Cl)cc2)CC1", "Potency": "2.59 µM (active)", "cell number change": 4.78}
{"smiles": "O=C(c1ccccc1)N1CN2CN(C(=O)c3ccccc3)CC([N+](=O)[O-])(C2)C1", "outcome": "inactive", "cell number change": 6.5}
{"smiles": "Cc1cc(=O)oc2cc(Oc3ccc(C(N)=O)cc3[N+](=O)[O-])ccc12", "lipid storage change, negative = inhibition": "0.639% (inactive)", "cell number change": 5.31}
{"smiles": "CN(C(=O)COc1ccccc1)C1CCS(=O)(=O)C1", "note": "(stereo not given)", "lipid storage change, negative = inhibition": "-9.62% (inactive)", "cell number change": -15.6}
{"smiles": "CCCCNC(=O)CN(c1cc(C(F)(F)F)ccc1Cl)S(C)(=O)=O", "lipid storage change, negative = inhibition": "2.61% (inactive)", "cell number change": 5.68}
{"smiles": "CCOC(=O)C1CCN(C(=O)CSc2c3c(nc4ccccc24)CCC3)CC1", "lipid storage change, negative = inhibition": "1.28% (inactive)", "cell number change": 8.19}
{"smiles": "C=CCN1C(=O)C(C(C)CC)NC1=S", "note": "(stereo not given)", "Potency": "7.31 µM (active)", "cell number change": -18.2}
{"smiles": "Cc1ccc(C(=O)C[n+]2cccc(C(N)=O)c2)cc1", "outcome": "inactive", "cell number change": 8.69}
{"smiles": "CC(C)Oc1cccc(C(=O)C2CCCN(C(=O)c3csnn3)C2)c1", "note": "(stereo not given)", "lipid storage change, negative = inhibition": "-2.76% (inactive)", "cell number change": 3.1}
{"smiles": "CN(CC(=O)Nc1ccc(Cl)c(Cl)c1)C(=O)CNC(=O)Cc1ccccc1", "lipid storage change, negative = inhibition": "19% (inactive)", "cell number change": -4.02}
{"smiles": "Clc1ccc(-c2noc(CCCOc3ccccc3)n2)cc1", "lipid storage change, negative = inhibition": "16.5% (inactive)", "cell number change": -10.9}
{"smiles": "Cc1ccc(S(=O)(=O)CC(=O)N2CCCC2)cc1", "lipid storage change, negative = inhibition": "0.497% (inactive)", "cell number change": -4.5}
{"smiles": "O=C1OCc2ccc(NC(=O)c3ccccc3C(=O)O)cc21", "lipid storage change, negative = inhibition": "-11.6% (inactive)", "cell number change": 2.9}
{"smiles": "CCc1c(C)nc(N)n2c(SCC(=O)Nc3ccccc3OC)nnc12", "lipid storage change, negative = inhibition": "18.2% (inactive)", "cell number change": 6.92}
{"smiles": "Cc1ccccc1NC(=O)c1c(C)cc(=O)oc1C", "lipid storage change, negative = inhibition": "-2.94% (inactive)"}
{"smiles": "Cn1c(SCC(=O)NCc2ccco2)nnc1-c1ccccc1", "lipid storage change, negative = inhibition": "-2.43% (inactive)", "cell number change": -3.55}
{"smiles": "CC[n+]1c(C)n(-c2ccccc2)c2ccc(C(=O)OC)cc21", "lipid storage change, negative = inhibition": "0.792% (inactive)", "cell number change": 6.2}
{"smiles": "CCOCCCNC(=O)CCC(=O)NNc1nc2ccccc2c2nc(-c3ccccc3)nn12", "lipid storage change, negative = inhibition": "2.08% (inactive)", "cell number change": -6.89}
{"smiles": "COc1cccc(NS(=O)(=O)c2ccc3c(c2)N(C(C)=O)CCS3)c1", "outcome": "inactive"}
{"smiles": "CCOc1ncccc1C(=O)N(CC)CC(=O)NCc1ccc(F)cc1", "Potency": "3.66 µM (active)", "cell number change": 4.96}
{"smiles": "COc1ccc(NC(=O)c2oc3ccccc3c2CSC)cn1", "Potency": "23.1 µM (active)", "cell number change": 1.61}
{"smiles": "O=C(N/C(=C\\c1ccccc1)C(=O)N1CCCCC1)c1ccc(Br)o1", "cell number change": 0.343, "outcome": "inactive [at 0.369 µM]"}
{"smiles": "CC(C)NC(=O)c1cc2c(C(F)(F)F)nn(C)c2s1", "outcome": "inactive", "cell number change": -21.4}
{"smiles": "O=C(Nc1ncccn1)c1ccc([N+](=O)[O-])o1", "lipid storage change, negative = inhibition": "-14.6% (inactive)", "cell number change": -11.9}
{"smiles": "CC(=O)c1ccc(N(CC(=O)NC2CCCCC2)C(=O)c2csnn2)cc1", "lipid storage change, negative = inhibition": "-2.57% (inactive)", "cell number change": -0.427}
{"smiles": "COC(=O)C1CCN(C(=O)C23CCC(C)(C(=O)O2)C3(C)C)CC1", "note": "(stereo not given)", "lipid storage change, negative = inhibition": "-21.8% (inactive)"}
{"smiles": "O=C(/C=C/c1cccc([N+](=O)[O-])c1)Nc1ccc(NC(=O)c2cccs2)cc1", "lipid storage change, negative = inhibition": "5.47% (inactive)", "cell number change": 5.37}
{"smiles": "O=C(CCCOc1ccccc1)Nc1cccc(S(=O)(=O)N2CCCCCC2)c1", "Potency": "0.651 µM (active)", "cell number change": -1}
{"smiles": "Cn1ccs/c1=N\\S(=O)(=O)c1ccc(Br)cc1", "lipid storage change, negative = inhibition": "-1.49% (inactive)"}
{"smiles": "COc1cc(C(C)=O)ccc1COc1ccc(C(=O)OC(C)C(=O)NC(N)=O)cc1OC", "note": "(stereo not given)", "outcome": "inactive", "cell number change": 7.94}
{"smiles": "O=C(c1cccc([N+](=O)[O-])c1)N(c1ccccn1)c1ccccn1", "lipid storage change, negative = inhibition": "-6.93% (inactive)", "cell number change": 2.68}
{"smiles": "CCC(C)NC(=O)C(Cc1ccccc1)NS(=O)(=O)c1ccc2c(c1)CCC(=O)N2", "note": "(stereo not given)", "Potency": "20.6 µM (active)", "cell number change": 1.42}
{"smiles": "COc1ccc(C2CC(C(F)(F)F)n3nc(C(=O)O)cc3N2)cc1OC", "note": "(stereo not given)", "outcome": "inactive", "cell number change": 20.6}
{"smiles": "O=C(NC1CCCCC1)c1ccc2c(c1)OCO2", "lipid storage change, negative = inhibition": "3.69% (inactive)", "cell number change": 1.32}
{"smiles": "CCN(CC)C(=O)C1CCCN(C(=O)c2oc3ccc(C)cc3c2C)C1", "note": "(stereo not given)", "lipid storage change, negative = inhibition": "2.31% (inactive)", "cell number change": 15.6}
{"smiles": "Cc1ccc(C(=O)/C=C/N(C)C)o1", "lipid storage change, negative = inhibition": "-9.3% (inactive)", "cell number change": -4.62}
{"smiles": "Cc1c(C)c2ccc(OCC(=O)N3CC[C@@]4(O)CCCC[C@H]4C3)cc2oc1=O", "lipid storage change, negative = inhibition": "-15.4% (inactive)", "cell number change": 0.17}
{"smiles": "O=C(CSc1ncn[nH]1)N1CCN(S(=O)(=O)c2ccccc2)CC1", "lipid storage change, negative = inhibition": "4.24% (inactive)", "cell number change": 11.4}
{"smiles": "CC(C(=O)NC(C)(C)C)N(Cc1cccs1)C(=O)CCN1CCc2ccccc21", "note": "(stereo not given)", "lipid storage change, negative = inhibition": "6.26% (inactive)", "cell number change": 1.12}
{"smiles": "COc1ccccc1N(CCC#N)C(=O)CSc1nc(-c2ccccc2)cn1N", "lipid storage change, negative = inhibition": "21.1% (inactive)", "cell number change": -6.12}
{"smiles": "COc1ccc(N2CCN(C(=O)c3ccc4ccccc4n3)CC2)cc1", "lipid storage change, negative = inhibition": "9.19% (inactive)", "cell number change": -2.64}
{"smiles": "COc1cc(NC(=O)c2ccco2)c(C(=O)O)cc1OC", "lipid storage change, negative = inhibition": "9.63% (inactive)", "cell number change": 5.35}
{"smiles": "Cc1ccc(NC(=O)CSc2nnc(CNC(=O)c3ccco3)o2)cc1", "lipid storage change, negative = inhibition": "-12.8% (inactive)"}
